# Pf Dd2 inh: inhibitors of Plasmodium falciparum Dd2 growth | P. falciparum Dd2 growth, SYBR Green, 72 h; stronger effect = lower value | 2.3% of 94,000 active | activity change, % at 10 µM | AID 1159554; in the data active means activity change below about -80%; inconclusive means no clear call, values can overlap the other calls
# T cruzi growth-1: T. cruzi proliferation inhibition; 5.9% of 77,000 active; T. cruzi beta-gal in NIH3T3, GalScreen luminescence, 90 h; inhibition, % at 8.34 µM;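 active means mean inhibition above about 93%, with at least 55% of replicates each passing it, limit read from the data, passing the limit was not always enough; inconclusive means only one of those two conditions holds; inactive means neither condition holds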
# C diff growth: C. difficile growth inhibition; Clostridium difficile clinical isolate growth, OD600, 24 h; stronger effect = lower value; growth activity, negative = inhibition, % at 16 µg/mL (by protocol); 0.25% of 86,000 active;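 active means mean growth activity at or below -80% and every replicate also at or below -80%; inconclusive means mean at or below -80% but some replicate above -80%; inactive means mean growth activity above -80%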;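 further: 0% = DMSO wells and -100% = levofloxacin 16 µg/mL wells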
# T cruzi growth-2: inhibitors of T. cruzi proliferation | shares compounds with T cruzi growth-1 | T. cruzi beta-gal in NIH3T3, GalScreen luminescence, 90 h | inhibition, % at 8.35 µM | 72% of 5,600 active | AID 651739;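 active means mean replicate inhibition above about 95% and at least 55% of replicates individually reaching it, limit read from the data; inconclusive means only one of the two criteria is met; inactive means neither criterion is met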
# T cruzi growth-3: inhibitors of T. cruzi proliferation. shares compounds with T cruzi growth-1. T. cruzi beta-gal in NIH3T3, GalScreen luminescence, 90 h. inhibition, % at 2.09 µM. 21% of 5,600 active;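 active means mean inhibition above about 95%, with at least 55% of replicates also reaching it, limit read from the data; inconclusive means meets just one of the two conditions; inactive means meets neither condition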;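 further: plate controls were neutral control median for no effect and positive control median for full effect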
# NIH3T3 tox: NIH/3T3 (mouse) viability loss; 14% of 5,600 active; NIH/3T3 viability, CellTiter-Glo ATP luminescence, 90 h; cytotoxicity (signal decrease), % at 8.35 µM; shares compounds with T cruzi growth-1;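 active means mean signal decrease across replicates above about 35% based on untreated-well scatter, with enough replicates individually passing, limit read from the data; inconclusive means no rule stated though some were filed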;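 further: 0% = median of neutral control wells and 100% = median of positive control wells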
# NIH3T3 tox 2: kills mouse NIH/3T3 fibroblasts; shares compounds with T cruzi growth-1; NIH/3T3 viability, CellTiter-Glo ATP luminescence, 90 h; inhibition, % at 24.9 µM; 56% of 5,600 active; AID 651744;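 active means mean loss of cell viability signal at or above a set limit, and enough replicates individually reaching it; inconclusive means meets only the mean limit or only the replicate share; inactive means meets neither condition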;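 further: 0% = median of neutral control wells and 100% = median of positive control wells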
# * hit, by the source's call; ? = inconclusive; . = no result given; ! = repeats disagree. Rows were chosen to be rich in hits. Some 6.7% of all compounds tested hit in one or more screens of this group.
SMILES,Pf Dd2 inh,T cruzi growth-1,C diff growth,T cruzi growth-2,T cruzi growth-3,NIH3T3 tox,NIH3T3 tox 2
C[C@@H]1CN([C@H](C)CO)S(=O)(=O)c2ccc(-c3ccncc3)cc2O[C@H]1CN(C)C(=O)Nc1ccc(C(F)(F)F)cc1,-42.2,?,5.9,106.1*,89.6,38.5*,72.7*
CN1c2ccc(-c3ccccc3F)cc2[C@H]2[C@H](CCN2C(=O)Nc2ccc(F)cc2)[C@H]1CO,4.7,?,75.2,111.1*,93.6,-14.8,45.4*
COc1ccc2c3c(n(C)c2c1)[C@H](CO)N(Cc1ccc(Cl)cc1)CC31CN(C(=O)NC(C)C)C1,-24.5,.,10.5,.,.,.,.
COCC(=O)N1CC2(CN(C(=O)NC(C)C)C2)c2c(n(C)c3cc(OC)ccc23)[C@H]1CO,17.3,.,-1.5,.,.,.,.
CC(C)NC(=O)Nc1ccc2c(c1)CC(=O)N([C@@H](C)CO)C[C@H](C)[C@@H](CN(C)CC1CC1)O2,-0.9,-3.9,-2.5,.,.,.,.
COc1ccc(CN(C)C[C@H]2OCCCC[C@H](C)Oc3ccc(NC(=O)Nc4cccc5ccccc45)cc3C(=O)N([C@H](C)CO)C[C@@H]2C)cc1,-43.8,114.4,-15.9,.,.,.,.
Cc1noc(C)c1S(=O)(=O)Nc1ccc2c(c1)C(=O)N([C@@H](C)CO)C[C@@H](C)[C@H](CN(C)Cc1ccc3c(c1)OCO3)OCCCC[C@H](C)O2,-70.1,60.6,9.7,.,.,.,.
CC(C)CC#Cc1ccc2c(c1)O[C@H](CN(C)Cc1ccccc1F)[C@H](C)CN([C@H](C)CO)S2(=O)=O,-44.1,?,.,97.8*,112.8*,-8.7,105.4*
CCCNC(=O)N1C[C@H](C)[C@@H](OC)CN(C)C(=O)c2ccc(NS(C)(=O)=O)cc2OC[C@H]1C,31.1,-25.9,.,.,.,.,.
Cc1ccc(-c2ccc3c(c2)O[C@@H](CN(C)Cc2ccccc2)[C@@H](C)CN([C@@H](C)CO)S3(=O)=O)cc1,-59.9,124.0*,1.5,95.6*,107.0*,22.3,103.7*
CC=Cc1ccc2n(c1=O)C[C@@H]1[C@@H](CO)[C@H](C(=O)NCCC)[C@H]2N1C(=O)c1ccccc1F (mixture of isomers),-13.7,100.1*,-1.7,-3.9,10.9,-10.3,4.5
O=C(c1ccccn1)N1CC[C@@H]2[C@H]1c1cc(-c3ccccc3F)ccc1N[C@@H]2CO,-7.7,90.2,-25.7,.,.,.,.
C[C@H]1CN([C@@H](C)CO)S(=O)(=O)c2ccc(C3=CCCCC3)cc2O[C@@H]1CN(C)C(=O)c1ccc(F)cc1,-39.5,114.6*,-0.6,110.2*,102.4*,47.0*,95.9*
O=C(C1CCC1)N1CC[C@@H]2[C@H](CO)Nc3ccc(-c4cccc(F)c4)cc3[C@@H]21,18.1,?,29.5,106.1*,91.1,1.2,70.5*
C[C@@H]1CN([C@@H](C)CO)C(=O)c2cc(NC(=O)Nc3cccc4ccccc34)ccc2O[C@@H](C)CCCCO[C@H]1CN(C)Cc1ccncc1,0.5,55.3,-3.0,.,.,.,.
C[C@H](CO)N1C[C@H](C)[C@H](CN(C)Cc2ccc(C(F)(F)F)cc2)Oc2ccc(NS(=O)(=O)c3cccs3)cc2CC1=O,-6.6,69.1,2.3,.,.,.,.
C[C@@H]1CN([C@H](C)CO)S(=O)(=O)c2ccc(/C=C/c3ccccc3)cc2O[C@@H]1CN(C)C(=O)c1ccccc1,-61.2,122.8*,5.3,105.3*,76.9,78.9*,79.2*
C[C@@H]1CN([C@H](C)CO)C(=O)c2cccc(NC(=O)c3cnccn3)c2O[C@H]1CN(C)Cc1ccc2c(c1)OCO2,-4.6,47.7,-2.7,.,.,.,.
C[C@@H]1CCCCO[C@H](CN(C)C(=O)Nc2ccc3c(c2)OCO3)[C@H](C)CN([C@H](C)CO)C(=O)c2cc(NC(=O)CCCN(C)C)ccc2O1,-54.2,104.0*,3.0,6.4,1.5,-0.6,8.1
C[C@@H]1CN([C@@H](C)CO)S(=O)(=O)c2ccc(C3=CCCC3)cc2O[C@H]1CN(C)Cc1ccccc1,-56.0,80.1,8.4,.,.,.,.
COc1ccc(S(=O)(=O)Nc2ccc3c(c2)C(=O)N([C@H](C)CO)C[C@H](C)[C@H](CN(C)S(=O)(=O)c2ccccc2)OCCCC[C@H](C)O3)cc1,-32.0,.,-10.1,.,.,.,.
C[C@H]1CN([C@@H](C)CO)S(=O)(=O)c2ccc(C3=CCCCC3)cc2O[C@H]1CN(C)C(=O)c1ccc(F)cc1,-63.4,111.5,4.1,.,.,.,.
